Results on twelve molecules are retold here after PubChem BioAssay (NCATS).

The nature of test [1]: A High-Content qHTS Against Drug Library for the Identification of Small Molecules that Inhibit DYT1 Early Onset Primary Dystonia-Associated Cell Pathology (AID 1645839; calls by dose curve; also: potency is read from the fitted curve at half-maximal effect). An outline of the steps:
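Readout: %pathology, the punctate EGFP-TorsinA distribution from imaging, as the primary channel and cell count as the toxicity counterscreen. HEK293 Flp-In cells expressing delE TorsinA were induced with tetracycline and treated with compound for 48 h.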
(In general: Quantitative high-throughput screening tests each substance at several concentrations.)

Test [2] can be described thus: Primary qHTS for inhibitors of nuclear receptor binding SET domain protein 2 (NSD2) in an isogenic RCH-ACV NSD2 p.E1099K mutant (9B) (AID 1645876). Also: nearly all actives have a fitted effect of over 70% in size. Also: potency is read from the fitted curve at half-maximal effect.
Another test concerns the target Papain (Carica papaya) (UniProt P00784). Briefly: Primary qHTS assay for inhibitors of the protease papain (AID 1645873).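 Also: papain turnover of Z-FR-AMC read as the AMC fluorescence gain over 10 min; series mostly up to about 50 µM.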
A short description of test [3]: Primary qHTS for inhibitors of nuclear receptor binding SET domain protein 2 (NSD2) in an RCH-ACV wild type WT cells (2C) (AID 1645877). Also: nearly all actives have a fitted effect of over 70% in size. Also: potency is read from the fitted curve at half-maximal effect.
The target of test [4] is Cytochrome P450 2D6 (Homo sapiens) (UniProt P10635). Briefly: Cytochrome P450 family 2 subfamily D member 6 (CYP2D6) small molecule antagonists: luciferase biochemical (cell-free) qHTS assay (AID 1645840; active = well fitted curve in the direction sought with a large enough effect in the repeat runs; an effect the other way counts as inactive or inconclusive; also: series mostly up to about 57 µM; nearly all actives have a fitted effect of over 55% in size). An outline of the steps:
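P450-Glo luminescent screen: recombinant CYP2D6 enzyme–proluciferin substrate mix preincubated with compound 10 min at room temperature, then NADPH regeneration added for 1 h at room temperature. Detection reagent added for 20 min; luciferin light read as relative luminescence units.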

Test [5] concerns the target Cytochrome P450 2C9 (Homo sapiens) (UniProt P11712). Briefly: Cytochrome P450 family 2 subfamily C member 9 (CYP2C9) small molecule antagonists: luciferase biochemical (cell-free) qHTS assay (AID 1645842; active = well fitted curve in the direction sought with a large enough effect in the repeat runs; an effect the other way counts as inactive or inconclusive; also: series mostly up to about 57 µM; nearly all actives have a fitted effect of over 55% in size). The essentials: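 Luminescence, after 20 min with luciferin detection reagent, reflected CYP2C9 turnover during a 1 h NADPH-driven reaction at 37C. Enzyme-substrate mix contained 0.4% bovine serum albumin and was preincubated with compound 10 min at room temperature.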

SMILES strings stand for the structures. Results filed as inconclusive are left out. Some structures have more than one record in an assay (separate samples or runs), and their calls can disagree. The source made the active and inactive calls. Unless noted, calls follow the shape of the dose curve; as a rule, active = well fitted curve in the direction sought with a large enough effect; inconclusive = small, poorly fitted or top-dose-only effect, or another doubt; inactive = no such curve, though single readings can be large; an effect the other way counts as inactive or inconclusive.

Chain of Papain (Carica papaya) (P00784 whole entry, looked up, the tested form may be a part): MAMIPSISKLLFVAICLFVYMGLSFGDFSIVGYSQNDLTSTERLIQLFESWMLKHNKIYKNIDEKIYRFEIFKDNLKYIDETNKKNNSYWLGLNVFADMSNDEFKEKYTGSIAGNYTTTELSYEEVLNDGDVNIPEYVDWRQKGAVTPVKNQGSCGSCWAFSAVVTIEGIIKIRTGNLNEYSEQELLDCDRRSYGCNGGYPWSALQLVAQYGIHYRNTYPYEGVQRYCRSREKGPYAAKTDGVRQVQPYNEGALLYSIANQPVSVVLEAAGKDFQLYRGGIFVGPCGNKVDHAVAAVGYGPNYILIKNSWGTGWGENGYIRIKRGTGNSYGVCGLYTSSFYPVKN
Chain of Cytochrome P450 2C9 (Homo sapiens) (P11712 whole entry, looked up): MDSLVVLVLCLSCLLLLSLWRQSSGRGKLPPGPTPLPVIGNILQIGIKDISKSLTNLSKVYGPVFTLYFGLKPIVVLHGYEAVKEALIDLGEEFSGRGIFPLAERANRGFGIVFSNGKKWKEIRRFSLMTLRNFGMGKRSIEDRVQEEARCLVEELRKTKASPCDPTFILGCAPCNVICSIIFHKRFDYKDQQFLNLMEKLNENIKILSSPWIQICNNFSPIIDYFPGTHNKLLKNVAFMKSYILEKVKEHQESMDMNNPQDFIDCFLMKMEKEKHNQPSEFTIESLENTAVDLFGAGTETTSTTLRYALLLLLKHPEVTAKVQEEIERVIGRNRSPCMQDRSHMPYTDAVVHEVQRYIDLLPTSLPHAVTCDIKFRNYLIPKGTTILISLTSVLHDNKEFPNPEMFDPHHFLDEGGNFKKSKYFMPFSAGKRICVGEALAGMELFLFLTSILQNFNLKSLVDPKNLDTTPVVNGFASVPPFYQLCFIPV
Chain of Cytochrome P450 2D6 (Homo sapiens) (P10635 whole entry, looked up): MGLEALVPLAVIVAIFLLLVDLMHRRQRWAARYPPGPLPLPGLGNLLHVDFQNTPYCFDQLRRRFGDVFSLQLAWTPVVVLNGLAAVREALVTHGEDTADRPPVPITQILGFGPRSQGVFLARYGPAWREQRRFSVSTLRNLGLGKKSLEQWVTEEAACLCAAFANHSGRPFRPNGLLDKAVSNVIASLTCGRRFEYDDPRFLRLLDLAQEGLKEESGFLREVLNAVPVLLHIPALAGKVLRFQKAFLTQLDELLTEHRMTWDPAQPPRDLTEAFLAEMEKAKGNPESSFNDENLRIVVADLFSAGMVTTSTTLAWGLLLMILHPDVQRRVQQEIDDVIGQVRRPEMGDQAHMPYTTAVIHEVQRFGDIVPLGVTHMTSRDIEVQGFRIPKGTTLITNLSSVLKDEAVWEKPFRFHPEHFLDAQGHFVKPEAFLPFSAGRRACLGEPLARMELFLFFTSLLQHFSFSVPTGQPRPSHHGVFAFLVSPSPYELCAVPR

As to `CCCCCCCCCCCCOS(=O)(=O)O`, the Potency result in test [1] and in test [2] was “inactive” in each case.
With `CNCCC(Oc1ccc(C(F)(F)F)cc1)c1ccccc1` (stereo unspecified), the Potency in test [1] is 12.6 µM (active); in test [3] it was 23.7 µM (active). Besides, the Potency result with Papain (Carica papaya) is “inactive”.
Regarding `COc1ccc(Cl)cc1C(=O)NCCc1ccc(S(=O)(=O)NC(=O)NC2CCCCC2)cc1`, the Potency entry in test [1] and in test [2] was “inactive” in each case.
With `O=C(O)c1ccccc1O`, the Potency result in test [1], in test [2] and in test [3] was “inactive” in each case.
Turning to `OC[C@H]1O[C@@H](O[C@@H]2[C@@H](CO)O[C@](O)(CO)[C@H]2O)[C@H](O)[C@@H](O)[C@H]1O`, the Potency result in test [1], in test [4], in test [2] and in test [3] was “inactive” throughout.
As for `COC(=O)C1=C(C)NC(C)=C(C(=O)OC)C1c1ccccc1[N+](=O)[O-]`, the Potency result (in test [1]; in the test with Papain (Carica papaya)) was “inactive” throughout.
For `NCCNCCNCCN`, the Potency entry in test [1], in test [5], in test [2] and in test [3] was “inactive” throughout.
Consider `CC1(C)S[C@@H]2[C@H](NC(=O)Cc3ccccc3)C(=O)N2[C@H]1C(=O)O` (tested in a mixture with another compound), for which the Potency result in test [1] and in test [2] was “inactive” in each case.
In the case of `CC(C)c1c(C(=O)Nc2ccccc2)c(-c2ccccc2)c(-c2ccc(F)cc2)n1CC[C@@H](O)C[C@@H](O)CC(=O)O`, the Potency result (in test [1]; with Papain (Carica papaya)) was “inactive” in each case.
As to `CN1CCOC(c2ccccc2)c2ccccc2C1` (stereo unspecified), the Potency result in test [1], in test [5], in test [2] and in test [3] was “inactive” in each case.
With `Nc1ncnc2c1ncn2[C@@H]1O[C@H](CO)[C@@H](O)[C@H]1O`, the Potency entry (in test [1]; in the test with Papain (Carica papaya)) was “inactive” in each case. Further, the Potency was 9.44 µM (active) and inactive in test [2]; 5.96 µM (active) and inactive in test [3].
For the molecule `CN(C)CCOC(C)(c1ccccc1)c1ccccn1` (stereo unspecified), the Potency entry (in test [1]; in test [5]; in the test with Papain (Carica papaya); in test [2]) was “inactive” each time.
